# Data: PubChem BioAssay AID2842 (Southern Research Institute, 2010)
# The whole screen tested about 24,000 compounds, of which about 1,200 (5%) were called active. Another 2% or so got no clear call; they are omitted. Only a sample is shown. Values without a mark were called inactive. How the calls were made is not given here.
# Assay: Mycobacterium tuberculosis H37Rv growth inhibition, putative kinase inhibitor library, confirmatory dose response (AID 2842);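 further: bacteria incubated one week before Alamar blue readout; 0% = bacteria only wells and 100% = bacteria with high antibiotic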
# Conditions: M. tuberculosis H37Rv growth inhibition; CC50: measured here: Vero cell cytotoxicity; inhibition: hits give high values
row,Structure (SMILES),inhibition [%]
1,CCOC(=O)N1CCc2c(sc(NC(=O)c3ccc(Br)s3)c2-c2nc3ccccc3s2)C1,4.21
2,Cn1c(=O)[nH]c(=O)c2c1nc(SCC(N)=O)n2CC(O)COc1ccc(Cl)cc1 (stereo not given),-5.17
3,Nc1nc2c(s1)CCCC2,16.9
4,COC(=O)C(C)Sc1nnc(Cc2cc(=O)[nH]c(=O)[nH]2)n1-c1ccc(Cl)cc1 (stereo not given),-6.18
5,Cc1ccc(-n2c(=O)[nH]c3c(C(N)=O)nc(-c4ccc(C(C)C)cc4)nc32)cc1C,-7.6
6,COc1ccc(-n2nc3c(c2NC(=O)Cc2cccs2)CSC3)cc1,-3.68
7,Cc1cccc(NC(=O)C2C(=O)CN(c3ccccc3)C2=O)c1 (stereo not given),-3.29
8,O=C(/C=C/c1ccccc1Cl)Nc1nc(-c2nc3ccccc3s2)cs1,-0.67
9,COc1ccc(OC)c(-c2nnc(NC(=O)C(C)Sc3ccccc3)s2)c1 (stereo not given),-0.69
10,COc1ccc(Nc2nc(N3CCN(c4cccc(Cl)c4)CC3)nc3nccnc23)cc1,9.83
11,CCN(CC)CCCNc1ncnc2sc3c(c12)CC(C)CC3 (stereo not given),5.59
12,COc1cc(C(=O)NC(=S)Nc2cccc3c2C(=O)NC3=O)cc(OC)c1OC,-8.66
13,Cn1c(=O)c2c(nc(SCCN3CCOCC3)n2Cc2ccccc2)n(C)c1=O,0.8
14,COc1ccc(C(=O)c2cn(CC(=O)Nc3ccc(F)cc3)c3ccc(F)cc3c2=O)cc1,9.54
15,CC1(C)Cc2c(sc(NC(=O)/C=C/c3ccccc3)c2C#N)C(C)(C)N1,-4.69
16,COc1ccc(CC(=O)NCCc2cc3ccc(C)cc3[nH]c2=O)cc1OC,11.1
17,CC1(C)COc2ccc(NC(=O)Cc3cccs3)cc2NC1=O,6.11
18,CCS(=O)(=O)c1cccc(C(=O)Nc2sc(C)c(C)c2C(=O)NC)c1,-4.86
19,CCOC(=O)N1CCN(C(=O)COc2cccc3c2CCN(CC)C3=O)CC1,-2.11
20,Cn1c(Cn2c(=O)sc3ccccc32)nnc1SCC(=O)Nc1ccc2c(c1)OCO2,-4.61
21,CC(C)N1CCc2c(sc(NC(=O)c3ccccc3Oc3ccccc3)c2C(N)=O)C1,81.6
22,COC(=O)c1c(NC(=O)c2ccccc2)sc2c1CC(C)(C)NC2(C)C,16.8
23,Cc1ccc(NC(=O)CSc2nccn(-c3ccc(F)cc3)c2=O)c(C)c1,-11.8
24,CNC(=O)C(=O)c1c[nH]c2ccccc12,4.99
25,CC1CCCCN1c1ncnc(N)c1[N+](=O)[O-] (stereo not given),1.66
